Source: PubChem BioAssay
Platelet DG rel: modulates dense granule release in human platelets | inhibition, %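 (compounds screened at 7.5 µM in platelet-rich plasma)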 | hit rate 0.22% among 300,000 | AID 1663 | human platelet-rich plasma, SFLLRN dense granule ATP release, luminescence;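 active = mean replicate score, as percent of positive control, at or above 50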
CHT allo act: allosteric activators of human choline transporter CHT | Q9GZV3 | CHT-expressing cells, membrane potential dye, choline EC20; active compounds read high; LV-AA mutant CHT in HEK293 cells | B-score at 10 µM | hit rate 0.49% among 310,000;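 active = initial fluorescence not abnormally high and integrated response B-score, plate-corrected, over 3 SD above library mean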
Target sequence (Q9GZV3 whole entry, looked up): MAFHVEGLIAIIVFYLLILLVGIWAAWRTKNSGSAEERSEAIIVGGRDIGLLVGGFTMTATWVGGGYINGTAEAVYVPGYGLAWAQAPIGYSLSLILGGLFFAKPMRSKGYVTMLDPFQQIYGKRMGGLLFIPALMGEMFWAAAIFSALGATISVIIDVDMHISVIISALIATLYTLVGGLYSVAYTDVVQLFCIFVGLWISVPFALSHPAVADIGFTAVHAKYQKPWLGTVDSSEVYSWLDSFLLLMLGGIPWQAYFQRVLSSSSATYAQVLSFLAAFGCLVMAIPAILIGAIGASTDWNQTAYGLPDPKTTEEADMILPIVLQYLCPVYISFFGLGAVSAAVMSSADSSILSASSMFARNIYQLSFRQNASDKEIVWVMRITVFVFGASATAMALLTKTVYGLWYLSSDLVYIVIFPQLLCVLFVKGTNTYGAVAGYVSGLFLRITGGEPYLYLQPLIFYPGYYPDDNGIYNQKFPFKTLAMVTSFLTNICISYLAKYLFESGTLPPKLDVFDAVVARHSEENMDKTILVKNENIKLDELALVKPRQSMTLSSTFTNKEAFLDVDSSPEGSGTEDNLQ
HIF activator: HIF pathway transcriptional activation; hit rate 0.32% among 300,000; activation, % at 7.5 µM (by protocol); AID 1910; U2OS HRE-luciferase reporter, luminescence; normalized: DMSO 0%, desferrioxamine 100%;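 active = mean activation of at least 10% of the iron chelator positive control signal, with at least half of replicates also reaching 10%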
VLA-4 inh: inhibition in a human VLA-4 binding assay; P13612; VLA-4 expressing cells, ligand binding flow cytometry; hit rate 0.2% among 330,000; inhibition, % (about 7 µM as worked out from the volumes in the protocol); AID 2557; in the data active = inhibition above about 50%
AI-2 QS modul: modulates the Vibrio harveyi AI-2 quorum sensing system; hit rate 0.4% among 300,000; activity change, % at 7.5 µM; Vibrio harveyi JMH597 AI-2 luminescence/OD600 ratio, 9 h; active compounds read low; strain lacks LuxN and CqsS sensors; 0 = neutral-control median; AID 2094; in the data active = activity change below about -75%, passing the limit was not always enough;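 also: luminescence divided by OD600 gain over 9 h not by final OD600 alone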
CHT inh: human CHT choline transport inhibition | Q9GZV3 | CHT-expressing cells, membrane potential dye, choline response; active compounds read low | B-score at 10 µM | hit rate 0.86% among 310,000;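 active = B-score over 3 SD under the library average, and starting fluorescence ratio not unusually high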;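 also: choline stimulus applied at its EC90 after an EC20 pre-addition; B-score computed on integrated fluorescence ratio after choline addition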
VLA-4 allo CP: confirmation of allosteric modulators of human VLA-4 integrin; shares compounds with VLA-4 inh; U937 cells, HUTS-21 LIBS mAb binding, flow cytometry; LDV ligand present at threefold Kd; inhibition, % at 6.7 µM; hit rate 2% among 1,300; in the data active = inhibition above about 40%
CHT inh conf: human CHT inhibition, confirmatory screen | shares compounds with CHT inh | CHT-expressing cells, choline membrane potential dye; LV-to-AA substituted CHT, HEK293 cells | CHT activity remaining % of control (active compounds read low), % at 10 µM | hit rate 70% among 2,400;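 active = choline transporter activity left, mean of duplicates at 10 µM, below buffer-only control mean minus 3 SD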;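 also: depolarization triggered by choline at its EC90 following an EC20 pre-addition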
HEK293 CHT ctr: counter-screen for CHT inhibitors: effect in parental HEK293 cells. membrane potential ratio readout (active if shifted either direction beyond buffer ±3SD; no single direction) at 10 µM. hit rate 4% among 2,400. membrane potential dye, choline response; active = decrease or increase beyond buffer ±3SD. shares compounds with CHT inh;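 also: parental cells lack the transporter so any hit is non-specific; ratio is peak minus trough fluorescence over baseline after EC90 choline challenge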
CHT act confirm: human CHT activation, confirmatory screen. activation, % at 10 µM. AID 504833. hit rate 91% among 2,500. CHT-expressing cells, membrane potential dye fluorescence (FDSS); % of choline EC20–EC90 response window; HEK293 expressing CHT LV-AA mutant; choline added at its EC20. shares compounds with CHT allo act;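 active = primary screen active, with duplicate mean activation above negative control mean plus 3 SD, cut at about 11% in these data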
HEK293 MP dye: activity in parental HEK293 cells lacking CHT; shares compounds with CHT allo act; hit rate 62% among 2,500; membrane potential dye fluorescence (FDSS); measured after EC20 choline addition; ratio readout change at 10 µM, hits read low;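 active = duplicate-averaged ratio beyond 3 SD from buffer wells, up or down, though filed actives are nearly all decreases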
Numbers stand for hits; 0 = inactive; - = not tested or not shown; ! = not confirmed by another sample. Most compounds without a hit are left out; they make up all but 2.2% or so of the library.

SMILES	Platelet DG rel	CHT allo act	HIF activator	VLA-4 inh	AI-2 QS modul	CHT inh	VLA-4 allo CP	others
C[N+]1(C)C2CCC1CC(OC(=O)c1ccccc1)C2 (stereo unspecified)	0	0	0	0	0	0	0
CCC(=NCCc1ccccc1)c1c(O)n(C)c(=O)n(C)c1=O	0	0	0	0	0	-5.63	-	CHT inh conf=52.7%;HEK293 CHT ctr=0
CCOC(=O)CCN=Cc1c(O)n(-c2ccc(Br)cc2)c(=O)[nH]c1=O	-	0	0	0	0	0	-
CC(C)(C)NCC(O)c1cc(Cl)c(N)c(Cl)c1 (stereo unspecified)	0	0	0	0	0	-5.12	-	CHT inh conf=37.1%;HEK293 CHT ctr=0
CC1=NCCc2c1[nH]c1ccccc21	0	0	0	0	0	-7.79	-	CHT inh conf=33.5%;HEK293 CHT ctr=0
Cc1cccc(CCNCc2cc3cccc(C)c3[nH]c2=O)c1	0	0	0	0	0	-12.4	-	CHT inh conf=8.5%;HEK293 CHT ctr=0
Cc1ccc(-n2c(O)c(C=NCCCn3ccnc3)c(=O)[nH]c2=O)cc1	0	0	0	0	0	0	-
CCC1(OC(=O)c2ccccc2)CC(C)N(C)CC1C (stereo unspecified)	0	0	0	0	0	0	-
CCOc1ccc(-n2c(O)c(C=NCCN(CC)CC)c(=O)[nH]c2=O)cc1	0	0	0	0	0	-6.27	-	CHT inh conf=0;HEK293 CHT ctr=0
NCCc1ccc(OCc2ccccc2)c(OCc2ccccc2)c1	-	-	-	73.6	-	-	0
CCCC[n+]1cc(=N)o[n-]1	0	0	0	0	0	0	-
Cc1cccc(NC(=O)C(C)N2CC=C(c3ccccc3)CC2)c1 (stereo unspecified)	0	0	0	0	0	0	-
Cc1ccccc1-n1c(O)c(/C=C2/C(c3ccccc3)=Nc3ccccc32)c(=O)[nH]c1=O	0	0	0	0	0	-5.16	-	CHT inh conf=52.7%;HEK293 CHT ctr=0
CCOP(=O)(OCC)/C(C#N)=C/c1ccc(Br)cc1	0	0	0	0	0	0	-
O=C1NC(=O)C(=Cc2csc3ccccc23)C(=O)N1	0	0	0	0	0	0	-
COC(=O)C[C@]1(C(=O)OC)CN(C#N)N(c2ccc(Cl)cc2)C12c1ccccc1-c1ccccc12	0	0	0	56.6	0	0	0
CN1CCN(Cc2cn(C)c3ccccc23)CC1CCO (stereo unspecified)	0	0	0	0	0	0	-
CCC(=NCc1ccco1)c1c(O)n(C)c(=O)n(C)c1=O	0	0	0	0	0	0	-
Cc1nc2ccccc2c(=O)n1-c1cc([N+](=O)[O-])cc([N+](=O)[O-])c1	0	0	0	0	0	0	-
CCOc1ccc(C(=O)OC2CC3CCC(C2)N3C)cc1 (stereo unspecified)	0	0	0	0	0	0	0
Cc1cc(OCC(=O)NCc2ccc(S(N)(=O)=O)cc2)c2c3c(c(=O)oc2c1)CCC3	0	0	0	53.1	0	0	0
C=CCN1CC[C@]23c4c5ccc(O)c4O[C@H]2/C(=N/NC(=O)c2ccccc2)CC[C@@]3(O)[C@H]1C5	0	0	0	0	0	0	-
COc1ccc(C(=O)OC2C[C@H]3CC[C@H](C2)N3C)cc1OC (stereo partly specified)	-	6.57	-	0	-	0	0	CHT act confirm=40.2;HEK293 MP dye=-32.2
O=C1NC(=O)C(=Cc2coc3ccccc3c2=O)C(=O)N1	0	0	0	0	0	-9.45	-	CHT inh conf=46.4%;HEK293 CHT ctr=0
COC(=O)[C@@H]1[C@@H](C(=O)OC)C2(c3ccccc3-c3ccccc32)N(c2ccc(Cl)cc2)N1C#N	0	0	0	57.8	0	0	0
SMILES	Platelet DG rel	CHT allo act	HIF activator	VLA-4 inh	AI-2 QS modul	CHT inh	VLA-4 allo CP	others
COc1ccc(NC2=NCCCS2)cc1OC	0	0	0	0	0	0	-
CN1C2CCC1CC(OC(=O)c1ccc(Cl)cc1)C2 (stereo unspecified)	0	0	0	0	0	0	0
CC1CCCC(C2(O)C(=O)Nc3ccccc32)C1=O (stereo unspecified)	0	0	0	0	0	0	-
O=C(NCCN1CCCCC1)c1ccc(Cl)nc1Cl	0	0	0	0	0	0	-
O=P(Nc1cccc(Cl)c1)(Oc1ccccc1)Oc1ccccc1	0	0	0	0	0	0	-
CC/C(=N\N1CCCCCC1)c1c(O)n(-c2ccccc2C)c(=O)[nH]c1=O	0	0	0	0	0	0	-
Cc1ccc(-c2cc(-c3ccc(C)cc3)[n+](-c3ccccc3)c(-c3ccc(C)cc3)c2)cc1	0	0	0	53.7	0	-5.52	0	CHT inh conf=65.6%;HEK293 CHT ctr=3.53
CN1C2CCC1CC(OC(=O)c1ccc(Cl)cc1)(C(=O)O)C2 (stereo unspecified)	0	0	0	0	0	0	0
Cc1[nH]n(-c2ccccc2)c(=O)c1C(c1ccc([N+](=O)[O-])cc1)c1c(C)[nH]n(-c2ccccc2)c1=O	0	0	0	0	0	-6.24	-	CHT inh conf=36.5%;HEK293 CHT ctr=0
Nc1ncc2[nH]cnc2n1	0	0	0	52.6!	0	0	0
C=CCn1c(O)c(C(CC)=NCCc2c[nH]c3ccccc23)c(=O)[nH]c1=O	0	0	0	0	0	0	-
COC(=O)c1ccc(CN2CCN(Cc3ccccc3)CC2)cc1	0	0	0	0	0	0	-
CCOP(=O)(OCC)C(CC)N1CCOCC1 (stereo unspecified)	0	0	0	0	0	0	-
CCCCOP(=O)(CN1CCOCC1)OCCCC	0	0	0	90.9	0	0	0
Cc1ccc(C2=NN(CCC(=O)N3CCC4(CC3)OCCO4)C(=O)CC2)cc1	0	0	0	0	0	0	-
Cc1c(C(=O)O)cc(-c2ccccc2)n1Cc1ccccc1	0	0	0	0	0	-6.29	-	CHT inh conf=7.3%;HEK293 CHT ctr=-34.9
C[C@]12CCC3C(CC[C@H]4C[C@H](O)CC[C@]34C)C1C[C@H](O)[C@@H]2O (stereo partly specified)	-	-	-	0	-	-	-
COC(=O)C1C(OC(=O)c2ccccc2)CC2CCC1N2C (stereo unspecified)	0	0	0	0	0	0	0
Cc1ccc(N=C(/N=C(\N)N[N+](=O)[O-])Nc2ccc(C)cc2)cc1	0	0	0	0	0	0	-
